KB-V1 cytotox: KB-V1 MDR subline cytotoxicity; KB-V1 MDR cells viability, CellTiter-Glo, 72 h; Potency, µM (titrated, usually from 46.1 µM), usual class: cytotoxic; 400,000 tested, 3.4% active; AID 1347076; further: potency means the concentration at half of the fitted maximal effect; on the % scale 0 is the no-effect control and ±100 the full control effect; nearly all actives have a fitted effect of over 60% in size
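Drug-selected KB-V1 cells, grown in DMEM lacking phenol red with 10% FBS, receive compound titrations; after three days at 37 degrees C, surviving cell ATP is quantified by CellTiter-Glo luminescence and responses normalized and curve-fitted.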
KB-3-1 cytotox: KB-3-1 parental cell cytotoxicity. 400,000 tested, 1.4% active. KB-3-1 viability, CellTiter-Glo ATP luminescence, 72 h. Potency, µM (highest dose often 46.1 µM), actives largely listed as cytotoxic; further: potency means the concentration at half of the fitted maximal effect; on the % scale 0 is the no-effect control and ±100 the full control effect; nearly all actives have a fitted effect of over 60% in size
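Here the drug-naive KB-3-1 line serves as comparator for MDR sub-line selectivity; cells received compound titrations, 72 h at 37 °C, then CellTiter-Glo readout.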
MCF10A rereplic: DNA re-replication induction in MCF 10a cells; MCF 10A DNA re-replication, Hoechst nuclear intensity, 48 h; Potency, µM (doses to about 46.1 µM), for inactives: at the highest dose activity, positive = re-replication, usual class: activators; 350,000 tested, 2.9% active; AID 624296; further: potency means the concentration at half of the fitted maximal effect; % of control where 0% means no effect; nearly all actives have a fitted effect of over 50% in size
SW480 rerep: inducers of DNA re-replication in SW480 colon cancer cells. 340,000 tested, 1.8% active. AID 624297. Potency, µM (doses to about 46.1 µM), without a hit: top-dose re-replication activation, actives largely listed as activators. SW480 DNA re-replication, Hoechst DNA content imaging, 48 h; further: potency means the concentration at half of the fitted maximal effect; % of control where 0% means no effect; nearly all actives have a fitted effect of over 55% in size
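Per well, 250 cells were exposed to pinned compound for 48 hr. Nuclear DNA was visualised with Hoechst (40 min, 37 C) and total object intensity recorded by fluorescence scanning.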
IL-1B inflam inh: inflammasome signaling inhibition, IL-1 beta readout. THP-1 LPS/ATP IL-1B secretion, AlphaLISA, 16 h; hits give low values. activity change, % at 57.5 µM. 360,000 tested, 4.7% active; in the data active means activity change below about -50%; inconclusive means mostly about -30% to -49%; further: on the % scale 0 is the no-effect control and ±100 the full control effect
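THP-1 cells pretreated 1 hr with compounds (up to 57.5 uM final), then stimulated with LPS (250 ng/mL final) plus ATP (1.25 mM final); secreted IL-1B measured by AlphaLISA after 16 hr, decreased signal indicating inhibition.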
Numbers without * were called inactive; i = inactive; ? = inconclusive; / = no result given; [ ] = dose if it differs, or a comment. Compounds with a hit are over-represented: about 9.9% of the library has one in this group of screens. Unless noted, the call rests on the fitted dose curve; in most records, active means well fitted curve in the direction sought with a large enough effect; inconclusive means small, poorly fitted or top-dose-only effect, or another doubt; inactive means no such curve, though single readings can be large; an effect the other way counts as inactive or inconclusive.

SMILES | KB-V1 cytotox | KB-3-1 cytotox | MCF10A rereplic | SW480 rerep | IL-1B inflam inh
COc1ccc(N2C(=O)C3NN=C(C(=O)OCc4ccccc4)C3C2=O)cc1 (stereo not drawn) | i | i | -1.6% | 3.7% | 10.5
COc1ccc(CCC(C)NC(=O)Cc2ccc(OC)c(OC)c2)c(OC)c1 (stereo not drawn) | i | i | 2.4% | 7.9% | -1.2
CCCOc1ccc(-c2cccc(NS(=O)(=O)c3ccc(CC)cc3)c2)nn1 | ? | i | / | / | /
c1cc(CSc2nnc(-c3ccc4c(c3)OCO4)o2)ccn1 | 23.1µM* | i | -9.1% | -4.9% | -6.7
CC(C)N1CCc2c(sc(NC(=O)c3ccc(C(=O)c4ccccc4)cc3)c2C(N)=O)C1 | i | i | 16.4µM* | ? | -98.1*
CN1C(=O)c2ccc(NC(=S)NC(=O)C(C)(C)C)cc2C1=O | ? | i | -5.0% | -5.0% | 19.5
COC(=O)c1ccc(COC(=O)c2ccc(SC)cc2OC)cc1 | i | i | -3.6% | 1.9% | 21.7
Cc1c(C(=O)NCc2ccc(C(C)C)cc2)sc(=O)n1Cc1ccc(S(=O)(=O)N(C)C)cc1 | 2.59µM* | ? | / | / | -25.2
CC(C)N1CCc2c(sc(NC(=O)c3ccc4ccccc4c3)c2C(N)=O)C1 | ? | ? | 9.2µM* | 14.6µM* | -84.4*
Cc1ccc(C)c(Cn2c3ccccc3c3cnn(CC(=O)NCCCN4CCOCC4)c(=O)c32)c1 | ? | i | 10.5% | -0.5% | -55.4*
Cn1c(SCC(=O)N(Cc2ccccc2)C(C)(C)C)nc2ccccc21 | 20.6µM* | i | ? | ? | 26.3
CCOC(=O)c1c(S(=O)(=O)N2CCC(C(=O)NCc3ccccc3Cl)CC2)c(C)n(C)c1C | i | i | / | / | /
O=C1c2ccccc2C(c2nnnn2Cc2ccccc2)N1CCc1c[nH]c2ccccc12 (stereo not drawn) | ? | i | / | / | -4.3
CCc1noc(C)c1C(=O)NNC(=O)COc1ccc(Br)cc1 | i | i | ? | 1.7% | -2.0
CCc1ccc(Nc2nc3ccccc3nc2NS(=O)(=O)c2ccccc2)cc1 | 18.4µM* | ? | / | / | /
O=C(NCC(c1ccco1)N1CCCC1)c1cccc(S(=O)(=O)Nc2ccc(F)cc2)c1 (stereo not drawn) | i | i | 1.5% | -2.6% | 9.9
CCNC(=O)/C(C#N)=C/c1c(N2CCN(c3ccccc3)CC2)nc2c(C)cccn2c1=O | i | i | 0.1% | -1.2% | 7.4
NC(=O)CSc1nnc(CSc2ncccn2)n1-c1ccccc1 | i | i | 3.3% | -2.9% | 24.4
Cc1ccc[n+](CC(=O)Nc2ccc(C)c(C)c2)c1 | i | i | -22.8%[9.22 µM] | -7.7% | 22.9
O=C(NCCc1csc(-c2cccnc2)n1)c1ccc(Cl)cc1 | i | i | 11.6µM* | ? | 21.5
Cc1ncc([N+](=O)[O-])n1S(=O)(=O)c1cc(Cl)ccc1Cl | i | i | -2.7% | -3.2% | -1.6
COCCCNC(=S)N1CCN(c2nc(-c3ccccc3)cs2)CC1 | i | i | 14.6µM* | -1.8% | -4.1
CCN(CC)S(=O)(=O)c1ccc2c(c1)nc(CCC(=O)Nc1ccccc1Cc1ccccc1)n2CC | 20.6µM* | i | 21.9% | ? | -13.9
O=C(N/N=C/c1ccc([N+](=O)[O-])o1)c1cc(-c2ccncc2)nc2ccccc12 | ? | ? | 5.01µM* | ? | -25.6
O=C(c1ccc(Cl)c(Cl)c1)N1CCN(c2ccccn2)CC1 | i | i | 12.2% | -86.2% | -21.3
SMILES | KB-V1 cytotox | KB-3-1 cytotox | MCF10A rereplic | SW480 rerep | IL-1B inflam inh
Cc1cc(Nc2ccc([N+](=O)[O-])cc2)c2ccccc2n1 | i | i | 2.59µM* | 71.0% | -80.1*
COc1cccc(/C=C2\SC(=O)N(CC(=O)NC3CCS(=O)(=O)C3)C2=O)c1 (stereo not drawn) | ? | i | -2.3% | 1.1% | -6.3
CC1CCN(c2nc(CN3CCCCC3)nc3scc(-c4ccccc4)c23)CC1 | ? | ? | 1.6% | -6.6% | -73.6*
Cc1cc(C)n(CCc2nc(-c3ccc(C(C)(C)C)cc3)cs2)n1 | 16.4µM* | i | ? | 13.8% | -50.7*
CCN(C(=O)CSc1nc2n[nH]c(C)c2c(=N)n1-c1ccc(Cl)c(C)c1)c1cccc(C)c1 | ? | ? | 8.2µM* | ? | ?
C/C(=N\NC(=O)c1nnn(-c2nonc2N)c1-c1ccccc1)c1cccnc1 | i | i | -1.3% | -8.3% | 23.9

From PubChem
